This note sets out measurements from the supplement of paper PMC8726507.

SMILES strings stand for the structures. Unmarked numbers belong to inactive results.

One experiment has as its system Plasmodium falciparum NF54-HGL (transmission to Anopheles stephensi). Put plainly: percentage of barcode signal found in uninfected mosquitoes (transmission-blocking activity); higher = stronger blocking of transmission to mosquito, active = 80 or more. The note with it: 10 µM; gametocyte preincubation time 24 h; readout time post-feed 8 days. Here is the method: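 The mixture was fed to Anopheles stephensi in 96-well plates as blood meals tagged with DNA-barcoded Asaia bacteria. Eight days later, mosquitoes were classed infected or uninfected by luminescence (mean + 5 SD of unfed controls). Barcodes were quantified by Luminex MagPlex-TAG in the pooled uninfected and infected Asaia cultures, background-corrected, and the score is % of barcode signal in uninfected mosquitoes = 100*Iu/(Iu+Ii).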
Consider `COc1nc2ccc(Br)cc2cc1[C@@H](c1ccccc1)[C@@](O)(CCN(C)C)c1cccc2ccccc12`, for which the “percentage of barcode signal found in uninfected mosquitoes” value (shortened to “percentage of barcode signal found”) is -3.2%.

`c1ccc(Oc2ccc(-c3cc(C4CCOCC4)[nH]n3)cc2)cc1`: the “percentage of barcode signal found” value is 10.6%. The same measure, in the same setting: the figure for `COc1ccc(C2=NN(C3CCCCCC3)C(=O)[C@@H]3CC=CC[C@H]23)cc1OCCCCOc1ccc(-c2nn[nH]n2)cc1` is 63.6%. As to `OCCc1ccc(Nc2nccc(-c3nnc4ccccn34)n2)cc1`, the “percentage of barcode signal found” value is 77%. Consider `O=C(COc1cccc(F)c1)Nc1nc(-c2ccccn2)cs1`, for which the “percentage of barcode signal found” value is 38.7%.

For the compound `Cn1ncc2c(N3CCOCC3)nc(NCCc3c[nH]c4ccccc34)nc21`, the “percentage of barcode signal found” value was 64.2%.

As for `FC(F)(F)c1cnc(Sc2nnc(-c3ccncc3)o2)c(Cl)c1`, the “percentage of barcode signal found” value was 68.8%.

`CC[C@H](CO)NCCN[C@H](CC)CO`: the “percentage of barcode signal found” value was 24.2%. Turning to `O=C(NCCN1CCCC1)c1cc(NCCCCN2CCC(F)(F)CC2)nc2ccc(Cl)cc12`, the “percentage of barcode signal found” value was 91.2% (active).

Consider `CC(C)(C)OC(=O)N1CCN(c2nccc(-c3ccc(-c4ccc(Cl)cc4)s3)n2)CC1`, for which the “percentage of barcode signal found” value is 20.6%. Still for that read-out and setting: in the case of `CC(=O)Nc1ccc(NC(=O)c2cc(-c3cc(Cl)ccc3O)[nH]n2)cc1` it was 27.4%; in that of `COc1cccn2c(C(=O)N3CCCCC3)c(C(F)(F)F)nc12`, 27.1%. Still for that read-out and setting: the figure for `c1ccc(-c2cc(N3CCCCC3)c3ccccc3n2)nc1` is 53.1%; for `Cc1ccc(C(=O)Nc2ccc(S(=O)(=O)O)c3cc(S(=O)(=O)O)cc(S(=O)(=O)O)c23)cc1NC(=O)c1cccc(NC(=O)Nc2cccc(C(=O)Nc3cc(C(=O)Nc4ccc(S(=O)(=O)O)c5cc(S(=O)(=O)O)cc(S(=O)(=O)O)c45)ccc3C)c2)c1` it is 32.8%. Same read-out and setting: the figure for `Cc1cc(C)cc(COc2ccc3c(C)c(CCC(=O)O)c(=O)oc3c2C)c1` is 1.73%. With `COc1ccc(N(CCc2cccc(C)n2)C(=O)C2CCCCC2)cc1`, the “percentage of barcode signal found” value is 29.5%. On the same count and under the same terms, the figure for `COC(=O)c1cccc2oc(-c3cccc(OC)c3NC(=O)c3cc(-c4ccccc4)on3)nc12` is 31%. With `CC(C)C(NC(=O)Cc1cccc2ccccc12)C(=O)Nc1cccc(C#N)c1` (stereo not given), the “percentage of barcode signal found” value is 53.4%. Turning to `CCN(CC)CCCCCCNc1cc(OC)cc2c(C)ccnc12`, the “percentage of barcode signal found” value was 55.8%. On the same count and under the same terms, in the case of `Cc1ccc(S(=O)(=O)N2CCN(C(=O)c3cc(-c4ccccc4)[nH]n3)CC2)cc1` it was 69.8%.

The same experiment, now with this note: 20 µM; gametocyte preincubation time 24 h; readout time post-feed 8 days.
In the case of `COc1cccc(CC(=O)N2CCC(n3c(C)nc4ccc(F)cc43)CC2)c1`, the “percentage of barcode signal found” value was 31.2%. Still for that read-out and setting: in the case of `CCOc1ccccc1NC(C)C(=O)Nc1cc(C(F)(F)F)ccc1N1CCOCC1` (stereo not given) it was 40.9%; in that of `CC(C)(C)OC(=O)N1CCN(c2cc(-c3ccc(Oc4ccccc4)cc3)n[nH]2)CC1`, 39.8%. Turning to `Cc1ccc(-c2cc(C(=O)Nc3cccnc3)c3cc(Br)ccc3n2)cc1`, the “percentage of barcode signal found” value is 42.5%.

`Clc1cccc(CO[C@H]2CCc3ccccc3[C@@H]2n2ccnn2)c1`: the “percentage of barcode signal found” value was -1.12%. Still for that read-out and setting: the figure for `CN1CCN(S(=O)(=O)c2ccc(-c3ccc4c(Nc5ccc6nn[nH]c6c5)ccnc4c3)cc2)CC1` is 3.18%. Take `CCc1ccccc1-n1c(C)cn2c3c(=O)n(C(C(=O)OC)C(C)C)c(=O)n(C)c3nc12` (stereo not given): the “percentage of barcode signal found” value was 54.1%. The same measure, in the same setting: the figure for `FC(F)(F)c1cccc(-c2nc3c(NCc4ccncc4)nccc3[nH]2)c1` is 2.48%; for `O=[N+]([O-])c1cn2c(n1)OC[C@@H](OCc1ccc(OC(F)(F)F)cc1)C2` it is 17%.

On to `CCNC(=O)C(C)Nc1nc(-c2cccnc2)nc2sc(C)c(C)c12` (stereo not given), for which the “percentage of barcode signal found” value is 11.5%.

As for `COc1ccc2nccc(NC(=O)C3CCN(CCc4ccc(Cl)cc4)CC3)c2n1`, the “percentage of barcode signal found” value was 5.62%. On the same count and under the same terms, in the case of `CC(C)(C)n1nc(Cc2cccc3ccccc23)c2c(N)ncnc21` it was 0.0299%.

Regarding `CC(C)C(Oc1cccc2ccccc12)C(=O)O` (stereo not given), the “percentage of barcode signal found” value is 20%. Same read-out and setting: in the case of `NCC(c1cccs1)S(=O)(=O)c1ccccc1` (stereo not given) it was 17.5%; in that of `CC(C)(C)n1nc(Cc2ccc(F)c(Cl)c2)c2c(N)ncnc21`, 10.3%. Same read-out and setting: the figure for `Cc1ccc(-c2nc(CN(Cc3ccccn3)C(C)C)cs2)o1` is 81.4% (active); for `CN1CCC(c2cc(-c3ccncc3)c(-c3ccc(F)cc3)[nH]2)CC1` it is 78.1%; for `Cc1cc(NCC(C)C)c2n[nH]c(-c3ccccc3)c2n1` it is 43%. Same read-out and setting: in the case of `Cc1cc(C)nc(-n2nc(C)cc2Nc2ccccc2)n1` it was 80.5% (active).

`COc1ccc(-c2cncc3ccc(C(=O)NCCCn4ccnc4)nc23)cc1`: the “percentage of barcode signal found” value is 62.9%.
